PREPL inhibitor = PREPL enzyme inhibitors, primary screen, biochemical, fluorescence polarization | Prolyl endopeptidase-like (Homo sapiens), Q4J6C6 | recombinant PREPL, fluorescence polarization activity-based probe | inhibition, % at 5.96 µM | 320,000 compounds, 0.68% hits | AID 2751, 2010; in the data active = inhibition above about 43%;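 note: 0% = enzyme with DMSO and 100% = wells lacking enzyme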
Target sequence (Q4J6C6 whole entry, looked up): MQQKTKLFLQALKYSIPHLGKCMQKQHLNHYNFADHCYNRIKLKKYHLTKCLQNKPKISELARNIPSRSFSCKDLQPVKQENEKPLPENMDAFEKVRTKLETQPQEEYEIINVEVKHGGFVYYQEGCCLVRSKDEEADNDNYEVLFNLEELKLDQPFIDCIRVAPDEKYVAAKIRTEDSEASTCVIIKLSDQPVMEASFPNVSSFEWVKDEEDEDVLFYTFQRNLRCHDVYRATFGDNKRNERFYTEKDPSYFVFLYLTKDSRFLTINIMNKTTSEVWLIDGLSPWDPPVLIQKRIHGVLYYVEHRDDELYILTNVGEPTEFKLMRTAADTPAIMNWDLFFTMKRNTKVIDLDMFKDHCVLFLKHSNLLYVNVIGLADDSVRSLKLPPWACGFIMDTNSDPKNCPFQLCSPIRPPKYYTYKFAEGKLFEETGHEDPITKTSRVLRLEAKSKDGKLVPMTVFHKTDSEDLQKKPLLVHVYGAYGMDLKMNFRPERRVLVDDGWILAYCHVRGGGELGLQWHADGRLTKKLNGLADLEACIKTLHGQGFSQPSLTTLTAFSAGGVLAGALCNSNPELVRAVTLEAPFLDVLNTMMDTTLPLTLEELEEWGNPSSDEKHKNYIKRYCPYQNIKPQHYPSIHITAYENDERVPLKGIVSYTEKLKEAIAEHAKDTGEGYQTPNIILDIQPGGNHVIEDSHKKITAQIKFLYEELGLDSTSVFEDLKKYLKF
CHT inh = inhibitors of human choline transporter CHT; B-score at 10 µM; High affinity choline transporter 1 (Homo sapiens), Q9GZV3; AID 488975, 2010; CHT-expressing cells, membrane potential dye, choline response; stronger effect = lower value; 310,000 compounds, 0.86% hits;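 active = B-score over 3 SD under the library average, and starting fluorescence ratio not unusually high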;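 note: choline stimulus applied at its EC90 after an EC20 pre-addition; B-score computed on integrated fluorescence ratio after choline addition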
CHT PAM = CHT positive allosteric modulators, primary screen, cell-based, membrane potential dye, choline EC20; High affinity choline transporter 1 (Homo sapiens), Q9GZV3; CHT-expressing cells; stronger effect = higher value; LV-AA mutant CHT in HEK293 cells; 310,000 compounds, 0.49% hits; B-score at 10 µM;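 active = initial fluorescence not abnormally high and integrated response B-score, plate-corrected, over 3 SD above library mean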
ALR inh = inhibitors of human ALR sulfhydryl oxidase, primary screen, biochemical, H2O2 detection, HRP-luminol luminescence, single point; FAD-linked sulfhydryl oxidase ALR (Homo sapiens), P55789; purified ALR, DTT oxidation; inhibition, % (no concentration beside the values); 290,000 compounds, 3.8% hits;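 active = mean replicate inhibition above about 79%, with every replicate also reaching it, limit read from the data; inconclusive = only one of the two criteria met; inactive = mean below limit and not every replicate reaching it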
AI-2 QS modul = Vibrio harveyi AI-2 quorum sensing modulators, primary screen, JMH597 strain, luminescence/OD600 ratio. activity change, % at 7.5 µM. 300,000 compounds, 0.4% hits. Vibrio harveyi JMH597 AI-2 luminescence/OD600 ratio, 9 h; stronger effect = lower value; strain lacks LuxN and CqsS sensors; 0 = neutral-control median; in the data active = activity change below about -75%, passing the limit was not always enough; inconclusive = no clear call, values can overlap the other calls;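 note: luminescence divided by OD600 gain over 9 h not by final OD600 alone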
Starred values were filed as active, the others as inactive; i = inactive; ? = inconclusive; nt = not tested or not shown. Hits are enriched below; roughly 5% of the tested compounds scored in any of these assays.

SMILES	PREPL inhibitor	CHT inh	CHT PAM	ALR inh	AI-2 QS modul
COc1cc(C(=O)NC2CCCc3c2cnn3-c2ccccc2F)cc(OC)c1OC (centres undefined)	2	i	i	-1	14
CN(C)c1ccc(/C=N/NC(=O)CNC(=O)c2ccc3c(c2)OCCO3)cc1	4	i	i	98*	23
Cc1ccc(CNC(=O)CC(C)S(=O)(=O)c2ccc3c(c2)NC(=O)CS3)o1 (centres undefined)	7	i	i	98*	10
C/C(=N\NC(=O)COc1ccccc1)c1ccc(O)cc1	14	i	i	100*	2
COc1ccccc1NC(=O)CSc1nncn1-c1cccnc1	17	i	i	3	21
CC(C)C(C)NC(=O)CSc1nc2scc(-c3ccco3)c2c(=O)n1-c1ccccc1 (centres undefined)	7	i	i	96*	12
CCN=C(Nc1cccc(F)c1)SC1CC(=O)N(c2ccc(OC)cc2)C1=O (centres undefined)	17	i	i	8	33
Cc1ccc(C(=O)NC(=S)NNC(=O)c2cccc([N+](=O)[O-])c2)cc1	nt	i	i	99*	?
CC(=O)Nc1ccc(S(=O)(=O)NNC(=O)c2cc3c4ccccc4n(C)c3s2)cc1	-26	i	i	98*	21
CCOC(=O)C1=NN(C(=O)COc2ccccc2)C(O)(c2ccc(Br)cc2)C1 (centres undefined)	10	i	i	16	9
Cc1cccc(N2CCN(CC(=O)Nc3ccc(S(=O)(=O)N4CCOCC4)cc3)CC2)c1C	13	i	i	3	0
COc1ccc(-c2csc(NCCc3nc4cc(Cl)c(Cl)cc4n3CCCO)n2)cc1	35	i	i	1	-2
COCCNC(=O)c1ccc(CSc2nc3ccccc3s2)cc1	-7	i	i	99*	37
CCOC(=O)CSC1=Nc2ccccc2C2=NC(CC(=O)NCc3cccs3)C(=O)N12 (centres undefined)	-1	i	i	-12	18
COc1cc(S(=O)(=O)N2CCOCC2)ccc1NC(=O)COC(=O)c1ccc(Cl)nc1	7	nt	nt	-9	nt
C[C@@H]1C(NC(=O)c2ccccc2)CC2CC1C2(C)C (some centres undefined)	3	-5*	i	-11	3
CCn1c(C)nc2cc(C(=O)N/N=C/c3ccc(N4CCOCC4)cc3)ccc21	16	i	i	91*	48
CCN(CC)CCn1c(=S)[nH]c2ccc(Cl)cc2c1=O	1	i	i	89*	3
CC(=O)N1[C@H](Cc2ccccc2)C=C[C@]1(C)C(=O)NCc1ccc(C)o1	-2	i	i	-6	22
Cc1ccc(/C=C/C(=O)N2CCCC(C)C2)cc1 (centres undefined)	-5	i	i	-9	6
COc1ccc(OC)c(N(CC(N)=O)S(=O)(=O)c2ccc(OC)c(OC)c2)c1	20	i	i	99*	7
Cc1cccc(NC(=S)NNC(=O)c2ccc(Br)o2)c1	-5	i	i	94*	-7
Cc1ccc(SC(C)C(=O)Nc2ccccc2C(=O)N2CCOCC2)cc1 (centres undefined)	2	i	i	-2	35
CN1CCCC1CCNC1C2CC3CC(C2)CC1C3 (centres undefined)	-7	i	i	-3	22
COc1cc(OC)c2ccc(=O)oc2c1C(CC(=O)N1CCOCC1)c1ccc(N(C)C)cc1 (centres undefined)	-3	i	i	98*	22
SMILES	PREPL inhibitor	CHT inh	CHT PAM	ALR inh	AI-2 QS modul
O=C(Nc1ccncc1)Nc1cccc(F)c1	nt	i	i	-10	4
O=Cc1c(Sc2ccccn2)nc2ccccn2c1=O	8	i	i	97*	6
COc1ccccc1N1CCN(CCCn2c(=S)[nH]c3ccccc3c2=O)CC1	-15	i	i	97*	-7
CCN(CC)c1ccc(-n2c(C)cc(C=O)c2C)cc1	-5	i	i	98*	19
Cc1c(O)nc(SCC(=O)Nc2ccc3c4c(cccc24)CC3)n(-c2ccccc2)c1=O	14	i	i	nt	7
O=C(O)c1cnn(-c2nc(-c3ccc(F)cc3)cs2)c1C(F)(F)F	-8	i	i	30	22
CCOC(=O)COc1cccc2c(=O)n(CC(=O)N3CCCCC3)ccc12	4	i	i	nt	-2
COc1ccccc1CNC(=O)C1Cc2cc(S(=O)(=O)N3CCCCC3)ccc2N1C(C)=O (centres undefined)	2	i	i	-4	19
CCCCc1nnc(NC(=O)CSc2nc(=O)cc(N)n2-c2ccccc2)s1	3	i	i	-63	35
COc1ccc(CN(Cc2ccc(C(=O)O)cc2)C(=S)Nc2ccc(C)cc2)cc1OC	4	i	i	9	34
CCOc1ccc(-c2nc(-c3cccs3)c(CC(=O)O)s2)cc1OC	9	i	i	89*	26
CCOc1cc(N2CCOCC2)c(OCC)cc1NC(=O)COC(=O)c1ccc(Cl)cc1N	20	nt	nt	-25	nt
CC(=O)OCCNc1cc(Sc2nc3ccccc3[nH]2)c2nonc2c1[N+](=O)[O-]	8	i	i	96*	29
COc1cc(/C=N/NC(=O)c2cc(-c3ccc4c(c3)OCO4)n[nH]2)ccc1O	31	i	i	91*	96
COc1cccc(C2CC(c3ccc(Cl)cc3)n3nc(N)nc3N2)c1 (centres undefined)	41	i	i	1	25
CN(C)CCCN1c2ccccc2Sc2ccccc21	38	i	i	98*	13
CCNS(=O)(=O)c1ccc(NC(=S)N2CCc3ccccc32)cc1	nt	i	i	-15	20
Cc1ccc(O)c(CCc2ccc(O)cc2)n1	-8	i	i	94*	6
COc1ccc2nc(C)cc(SCC(=O)Nc3c(C)cc(C)cc3C)c2c1	22	i	i	nt	5
CC1CCCCC1NC(=O)c1ccc(S(=O)(=O)NNC(=O)c2ccncc2)cc1 (centres undefined)	-5	i	i	99*	8
Cc1cc(C)n2nc(C(=O)N3CCCC(Nc4ccc(F)c(F)c4)C3)cc2n1 (centres undefined)	7	i	i	4	16
Cc1cc(C(=O)Nc2ccccc2C(=O)O)oc1C	15	i	i	98*	20
CC(C)N=c1scc(-c2ccco2)n1/N=C/c1ccc(O)c(O)c1	10	i	i	99*	nt
Nc1oc2ccccc2c1C(=O)Cc1ccccc1O[C@@H]1O[C@H](CO)[C@@H](O)[C@H](O)[C@H]1O	1	i	i	90*	21
CN(CCOc1ccc(Cl)cc1)C(=O)c1cc(S(=O)(=O)N2CCOCC2)ccc1N1CCCC1	19	nt	nt	-5	nt
c1ccc2c(CCNc3ncnc4nc[nH]c34)c[nH]c2c1	-4	i	i	98*	-2
Cc1ccc(N(Cc2ccccc2)C(=O)c2ccc(F)c(S(=O)(=O)N3CCOCC3)c2)cc1	13	i	i	-7	14
